Results: PubChem BioAssay (Tox21)
The source made the active and inactive calls. The call rests on the fitted dose curve; in most records, active means well fitted curve in the direction sought with a large enough effect in the repeat runs; inconclusive means weak or mixed curves; inactive means flat fitted curve, though single readings scatter.

Experiment: qHTS assay to test for compound auto fluorescence at 460 nm (blue) in HepG2 cells (AID 720687)
Details: autofluorescence 405/460 nm, 1 h; series mostly up to 91.3 µM; fluorescence, % of fluorescent control: at the top concentration
Text: U.S. Tox21 Program National Center for Advancing Translational Sciences [NCATS] NIH Chemical Genomics Center [NCGC] U.S. Environmental Protection Agency [EPA] National Institutes of Environmental Health Sciences [NIEHS] National Toxicology Program [NTP] U.S. Food and Drug Administration [FDA] Tox21 Assay Overview: Compound auto fluorescence often interferes with screening of the compound library against various biological targets and signaling pathways. Some of these compounds may have fluorophoric properties. Such properties may interfere with the assay outputs resulting in false positives and/or negatives. To decrease such complications and ensure the compound activities are relevant in terms of biological response, the Tox21 10K compound library was screened for auto fluorescence. From the fluorophores used as reporter signals in our screening assays, the auto fluorescence equivalencies of compounds against three fluorophores have been evaluated: Triamterene, Fluorescein and Rose Bengal sodium for blue, green and red fluorescence, respectively. The fluorescence intensities were measured using Excitation/Emission wavelengths at 405/460nm, 485/535nm and 540/590nm for blue, green and red labels, respectively. This assay includes the blue fluorescence data.
Tox21 Assay Protocol Summary: 2,000 HepG2 cells in 5 uL of culture medium (MEM containing 10% FBS) per well were dispensed into black wall/clear bottom 1536-well plates using a Multidrop Combi Dispenser (ThermoFisher Scientific, Waltham, MA). The assay plates were incubated overnight at 37 C to allow cell attachment to the well bottom, followed by the transfer of 23 nL compound or DMSO vehicle by a pintool work station (Kalypsys , San Diego, CA). After the assay plates were incubated for 1 hr at 37 C and 5% CO2, fluorescence intensities in the assay plates were measured by an Envision (PerkinElmer, Shelton, CT) plate reader using three labels for measuring blue, green and red fluorescence at […] 460, 535 and 590 nm respectively.
On the % scale 0 is the no-effect control and ±100 the full control effect.

Compound	fluorescence, % of fluorescent control	outcome
CC1(C)O[C@@H]2C[C@H]3[C@@H]4CCC5=CC(=O)CC[C@]5(C)[C@@]4(F)[C@@H](O)C[C@]3(C)[C@]2(C(=O)CCl)O1	-0.0673% [at 18.6 µM] (inactive)	
CC(=O)OC1C2(C)CCC(C2)C1(C)C (stereo not given)	0.0727% (inactive)	
CCOC(=O)c1ccccc1O		inactive
Cc1c(C(=O)NCCO)[n+](=O)c2ccccc2n1[O-]	0.335% [at 46 µM] (inactive)	
CCCCCCOc1ccc(N)cc1	0.148% (inactive)	
CC(=O)Nc1ccc(C)c(Cl)c1	0.128% (inactive)	
CCCCNc1cc(C(=O)O)cc(S(N)(=O)=O)c1Oc1ccccc1	-0.0058% [at 18.6 µM] (inactive)	
C=CCCCCCCCCO	-0.0232% (inactive)	
C[C@@H](N)C(=O)O	-0.0078% [at 46 µM] (inactive)	
CN(C)Cc1ccccc1		inactive
CCC(=O)O[C@]1(C(=O)SCF)[C@H](C)C[C@H]2[C@@H]3C[C@H](F)C4=CC(=O)C=C[C@]4(C)[C@@]3(F)[C@@H](O)C[C@@]21C	-0.137% [at 18.6 µM] (inactive)	
CC(C)(CO)[C@@H](O)C(=O)NCCC(=O)O		inactive
CCN(O)CC	-0.0147% (inactive)	
CCC(=O)c1ccc2c(c1)N(CCCN(C)C)c1ccccc1S2	0.164% [at 46 µM] (inactive)	
O=[N+]([O-])c1nccn1CO[C@@H](CO)[C@H](O)CO	0.76% [at 46 µM] (inactive)	
O=c1oc2c(O)c(O)cc3c(=O)oc4c(O)c(O)cc1c4c23	0.0914% [at 46 µM] (inactive)	
Cc1ccc([N+](=O)[O-])cc1Cl	-0.105% [at 95.7 µM] (inactive)	
CCOC(=O)COc1ccc2c(c1)CC(NCC(O)c1cccc(Cl)c1)CC2 (stereo not given)	0.195% (inactive)	
O=c1[nH]c(=O)n([C@H]2C[C@H](O)[C@@H](CO)O2)cc1C(F)(F)F	0.0335% [at 46 µM] (inactive)	
O=C1Nc2ccc([N+](=O)[O-])cc2C1=O	0.0836% (inactive)	

Compound	fluorescence, % of fluorescent control	outcome
Clc1cccc(-c2cc(Cl)cc(Cl)c2)c1	0.213% (inactive)	
CCOC(=O)C1CC(=O)C(=C(O)C2CC2)C(=O)C1 (stereo not given)	0.0041% (inactive)	
OCCN(CCO)c1ccccc1	0.256% (inactive)	
CC(=O)OC(C)OC(C)=O	0.136% [at 95.7 µM] (inactive)	
O=C1CCCc2ccccc21	-0.0829% (inactive)	
CCOC(=O)[C@H](CCc1ccccc1)N[C@@H](C)C(=O)N1Cc2cc(OC)c(OC)cc2C[C@H]1C(=O)O	-0.006% [at 46 µM] (inactive)	
CCCC1CCC(=O)O1 (stereo not given)	-0.15% (inactive)	
CCC(=O)Nc1ccc(O)cc1	-0.0832% [at 46 µM] (inactive)	
CCOC(=O)CS	0.075% [at 95.7 µM] (inactive)	
C[C@]12CCC(=O)C=C1CC[C@@H]1[C@@H]2CC[C@@]2(C)[C@H]1CC[C@]2(O)C(=O)CO	0.0365% [at 46 µM] (inactive)	
CC1(C)C(=O)N(Cl)C(=O)N1Br	0.0032% (inactive)	
C[C@]12C(=O)OC(=O)[C@H]1[C@H]1C=C[C@@H]2C1	-0.128% (inactive)	
C1CSCCS1	-0.115% (inactive)	
O=C(O)C(=O)Cc1c[nH]c2ccccc12	0.0775% (inactive)	
CCCNC(C)C(=O)Nc1c(C)csc1C(=O)OC (stereo not given)	0.025% [at 18.6 µM] (inactive)	
CCCCN1C[C@H](O)[C@@H](O)[C@H](O)[C@H]1CO	0.17% [at 46 µM] (inactive)	
CCNCCO	0.0415% (inactive)	
NCCCN1CCN(CCCN)CC1	0.254% (inactive)	
CCC/C=C/CO	0.0306% (inactive)	
CC(=O)N[C@@H](CC(C)C)C(=O)O	-0.124% [at 46 µM] (inactive)	
